# According to PubChem BioAssay:
# The source made the active and inactive calls.
# Assays:
# [1] = tested on: Wnt5a (protein binding on small-molecule microarray); assay: Wnt5a binders on small-molecule microarray, primary screen, biophysical, 635/667 nm fluorescence (AID 1142); settings: 635 nm fluorescence, higher = more signal;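 also: fluorescence read at 667 nm with signal to noise per printed feature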
# [2] = cell viability in Huh7 cells, primary screen, cytotoxicity control for HCV replication inhibitor project, CellTiter-Glo luminescence, basal, 48 h (AID 1143); settings: Huh7 HCV replicon, higher = more signal, called active from +8 up or from −8 down;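 also: Huh7 hepatoma cells carrying a hepatitis C replication reporter with no stimulus; test concentration not given here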
# [3] = CREB reporter modulators without forskolin, primary screen, cell-based, PC12, CRE-LacZ reporter, unstimulated (AID 1145); settings: no forskolin, luminescence, 4.5 h, higher = more signal, called active from +8 up or from −8 down
# [4] = CREB reporter modulators under forskolin, primary screen, cell-based, PC12, CRE-LacZ reporter, forskolin-stimulated (AID 1146); settings: luminescence, 4.5 h, higher = more signal, called active from +8 up or from −8 down;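 also: PC12 cells with 6xCRE LacZ reporter stimulated by forskolin 10 µM; beta-galactosidase reporter signal reflecting CREB driven transcription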
# [5] = molecular target: Streptavidin (Streptomyces avidinii) (UniProt P22629); assay: streptavidin binders on small-molecule microarray, primary screen, artefact control for SMM compound annotation, biophysical, 635/667 nm fluorescence (AID 1147); settings: streptavidin binding, higher = more signal;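 also: signal reflects streptavidin binding to arrayed compounds as a control protein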
# [6] = small-molecule binders of probe aInhba, primary screen, biochemical, small-molecule microarray, 635/667 nm fluorescence (AID 1148); settings: higher = more signal;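 also: score merges 667nm spot fluorescence with signal-to-noise for antibody binding to printed compounds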
# Torsin-1A (Homo sapiens) [7] = molecular target: Torsin-1A (Homo sapiens) (UniProt O14656); assay: torsin A binders from cell lysate, primary screen, small-molecule microarray, wild-type, 635/667 nm (AID 1149); settings: COS7 hTOR1A-WT lysate, 635 nm fluorescence, higher = more signal
# Torsin-1A (Homo sapiens) [8] = molecular target: Torsin-1A (Homo sapiens) (UniProt O14656); assay: small-molecule binders of mutant TOR1A in lysate, primary screen, cell lysate, small-molecule microarray, COS7 lysate, 635/667 nm fluorescence (AID 1150); settings: COS7 hTOR1A mutant lysate, 635 nm fluorescence, higher = more signal;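 also: score pools 667 nm emission and signal to noise measuring lysate protein binding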
# [9] = tested on: Sonic hedgehog protein (Shh); assay: small-molecule binders of Shh protein, primary screen, biochemical, small-molecule microarray, 635/667 nm fluorescence (AID 1151); settings: small-molecule microarray binding, 635 nm fluorescence; higher = more signal;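 also: Shh protein binding to compounds spotted on small-molecule microarray slides; score combines spot fluorescence intensity with signal-to-noise across triplicate slides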
# [10] = E. coli DRC41 culture turbidity changes, primary screen, E. coli filamentation inducer project, strain DRC41, OD650, 48 h (AID 1152);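 also: E. coli MC1000 strain DRC41 lacking acrAB efflux pump and sulA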; settings: E. coli DRC41 (acrAB sulA), higher = more signal, called active from +8 up or from −8 down
# [11] = small-molecule binders of probe aLefty1, primary screen, biochemical, small-molecule microarray, 635/667 nm fluorescence (AID 1153); settings: higher = more signal;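 also: score merges spot fluorescence with signal-to-noise ratio from the scanned slide images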
# [12] = PSAC antagonists in infected red cells, primary screen, cell-based, P. falciparum Indochina, OD700, 1 h (AID 1154); settings: P. falciparum Indochina infected RBC osmotic lysis, higher = more signal, called active from +8 up or from −8 down
# [13] = PSAC antagonists in infected red cells, primary screen, cell-based, P. falciparum Indochina, OD700, 2 h (AID 1155);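 also: lysis reports solute entry through the parasite surface anion channel PSAC; channel blockers reduce lysis of infected cells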; settings: P. falciparum Indochina infected erythrocytes, osmotic lysis OD700; higher = more signal, called active from +8 up or from −8 down
# [14] = osmotic lysis modulators in infected erythrocytes, primary screen, PSAC antagonist project, cell-based, P. falciparum Indochina, OD700, 3 h (AID 1156); settings: higher = more signal, called active from +8 up or from −8 down
# [15] = PSAC antagonists in infected red cells, primary screen, cell-based, P. falciparum Indochina, OD700, 18 h (AID 1157); settings: P. falciparum Indochina infected erythrocytes, osmotic lysis OD700, 18 h; higher = more signal, called active from +8 up or from −8 down
# [16] = modulators of S6 phosphorylation in cells, primary screen, cell-based, A549, cytoblot, luminescence, serum-stimulated (AID 1158); settings: A549 phospho-S6 cytoblot, 5 h, higher = more signal;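 also: serum-stimulated A549 lung adenocarcinoma cells; signal is phosphorylated S6 detected by cytoblot immunostaining with HRP secondary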
# [17] = molecular target: NADPH oxidase 2 (Homo sapiens) (UniProt P04839); assay: NOX2-dependent H2O2 signal modulators, primary screen, NOX inhibitor project, cell-based, HEK293-NOX2, PMA-stimulated, Amplex Red fluorescence (AID 1159); settings: 45 min, higher = more signal, called active from +8 up or from −8 down; also: test concentration not given here
# [18] = molecular target: NADPH oxidase 4 (Homo sapiens) (UniProt Q9NPH5); assay: NOX4-dependent H2O2 signal modulators, primary screen, NOX inhibitor project, cell-based, HEK293-NOX4, tetracycline-induced, Amplex Red fluorescence (AID 1160); settings: 45 min, higher = more signal, called active from +8 up or from −8 down
# [19] = molecular target: NADPH oxidase 5 (Homo sapiens) (UniProt Q96PH1); assay: NOX5-dependent H2O2 signal modulators, primary screen, NOX inhibitor project, cell-based, HEK293-NOX5, Amplex Red fluorescence (AID 1161); settings: HEK293-NOX5, ionomycin, 45 min, higher = more signal
# [20] = A549 cell viability effects, profiling panel, calcein-AM fluorescence, 48 h, basal (AID 1162); settings: higher = more signal; also: test concentration not given here
# Chain of NADPH oxidase 4 (Homo sapiens) (Q9NPH5 whole entry, looked up): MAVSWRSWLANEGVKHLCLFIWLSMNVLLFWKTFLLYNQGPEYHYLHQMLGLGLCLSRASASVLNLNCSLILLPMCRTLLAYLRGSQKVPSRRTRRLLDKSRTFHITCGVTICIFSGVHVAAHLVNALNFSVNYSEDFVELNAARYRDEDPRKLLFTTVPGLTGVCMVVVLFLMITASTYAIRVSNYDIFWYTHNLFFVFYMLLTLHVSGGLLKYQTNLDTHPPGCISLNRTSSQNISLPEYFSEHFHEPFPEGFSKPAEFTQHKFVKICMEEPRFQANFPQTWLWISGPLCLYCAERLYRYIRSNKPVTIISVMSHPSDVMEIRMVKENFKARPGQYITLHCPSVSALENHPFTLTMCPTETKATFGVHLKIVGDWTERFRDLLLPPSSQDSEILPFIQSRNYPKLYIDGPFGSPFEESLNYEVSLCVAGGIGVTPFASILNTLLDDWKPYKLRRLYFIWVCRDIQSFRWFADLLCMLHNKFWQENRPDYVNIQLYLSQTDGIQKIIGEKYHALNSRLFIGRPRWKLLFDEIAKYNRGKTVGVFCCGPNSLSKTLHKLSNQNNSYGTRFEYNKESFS
# Chain of NADPH oxidase 2 (Homo sapiens) (P04839 whole entry, looked up): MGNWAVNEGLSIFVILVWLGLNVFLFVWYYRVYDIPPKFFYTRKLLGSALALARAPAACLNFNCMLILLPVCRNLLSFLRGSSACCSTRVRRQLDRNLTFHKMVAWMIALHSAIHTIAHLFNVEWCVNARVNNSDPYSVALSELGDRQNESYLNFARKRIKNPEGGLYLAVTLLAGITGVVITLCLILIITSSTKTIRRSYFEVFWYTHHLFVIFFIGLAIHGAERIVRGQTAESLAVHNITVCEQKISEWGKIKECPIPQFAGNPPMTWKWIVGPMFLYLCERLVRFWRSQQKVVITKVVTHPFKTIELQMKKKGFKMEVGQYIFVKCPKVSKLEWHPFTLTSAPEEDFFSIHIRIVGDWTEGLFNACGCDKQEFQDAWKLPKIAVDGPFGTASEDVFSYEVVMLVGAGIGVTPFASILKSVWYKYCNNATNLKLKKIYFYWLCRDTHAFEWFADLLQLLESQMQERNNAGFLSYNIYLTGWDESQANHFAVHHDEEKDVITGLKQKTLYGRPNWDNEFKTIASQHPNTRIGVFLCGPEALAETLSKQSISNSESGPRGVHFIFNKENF
# Chain of Streptavidin (Streptomyces avidinii) (P22629 whole entry, looked up): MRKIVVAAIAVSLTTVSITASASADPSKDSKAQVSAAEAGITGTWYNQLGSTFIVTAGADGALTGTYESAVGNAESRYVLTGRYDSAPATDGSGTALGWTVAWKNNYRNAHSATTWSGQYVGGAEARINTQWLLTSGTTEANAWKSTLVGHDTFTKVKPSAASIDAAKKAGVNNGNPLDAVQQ
# Chain of NADPH oxidase 5 (Homo sapiens) (Q96PH1 whole entry, looked up): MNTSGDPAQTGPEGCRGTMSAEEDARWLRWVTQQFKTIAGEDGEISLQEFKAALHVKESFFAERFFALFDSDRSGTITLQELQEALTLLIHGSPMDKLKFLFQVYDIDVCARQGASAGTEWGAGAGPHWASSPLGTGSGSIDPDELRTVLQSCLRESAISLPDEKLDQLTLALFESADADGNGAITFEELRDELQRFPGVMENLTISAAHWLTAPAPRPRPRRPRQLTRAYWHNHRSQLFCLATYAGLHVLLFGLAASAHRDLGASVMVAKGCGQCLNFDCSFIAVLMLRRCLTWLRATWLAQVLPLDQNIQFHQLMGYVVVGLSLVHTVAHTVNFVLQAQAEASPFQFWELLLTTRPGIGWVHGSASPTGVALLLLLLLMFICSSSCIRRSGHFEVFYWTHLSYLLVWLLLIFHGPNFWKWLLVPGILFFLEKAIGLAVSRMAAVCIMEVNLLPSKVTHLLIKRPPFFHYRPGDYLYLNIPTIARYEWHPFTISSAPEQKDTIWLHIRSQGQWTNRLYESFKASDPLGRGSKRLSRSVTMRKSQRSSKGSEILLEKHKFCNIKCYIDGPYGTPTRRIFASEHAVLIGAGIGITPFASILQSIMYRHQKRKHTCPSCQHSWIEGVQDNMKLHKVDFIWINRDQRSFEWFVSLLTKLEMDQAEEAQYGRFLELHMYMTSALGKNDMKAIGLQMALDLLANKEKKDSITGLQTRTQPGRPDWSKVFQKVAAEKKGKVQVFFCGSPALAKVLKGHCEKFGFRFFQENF
# Chain of Torsin-1A (Homo sapiens) (O14656 whole entry, looked up): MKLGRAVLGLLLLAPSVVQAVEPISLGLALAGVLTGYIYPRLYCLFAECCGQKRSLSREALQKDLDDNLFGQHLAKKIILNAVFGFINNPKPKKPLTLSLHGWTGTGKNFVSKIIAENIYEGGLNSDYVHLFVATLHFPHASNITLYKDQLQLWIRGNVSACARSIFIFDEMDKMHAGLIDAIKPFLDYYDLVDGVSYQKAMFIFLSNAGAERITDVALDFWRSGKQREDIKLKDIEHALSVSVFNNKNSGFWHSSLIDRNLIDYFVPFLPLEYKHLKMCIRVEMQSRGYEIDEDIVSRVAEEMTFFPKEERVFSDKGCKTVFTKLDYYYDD
SMILES,composite z-score [1],z-score [2],z-score [3],z-score [4],composite z-score [5],composite z-score [6],composite z-score (Torsin-1A (Homo sapiens) [7]),composite z-score (Torsin-1A (Homo sapiens) [8]),composite z-score [9],z-score [10],composite z-score [11],z-score [12],z-score [13],z-score [14],z-score [15],z-score [16],z-score [17],z-score [18],z-score [19],z-score [20]
C=C(CCCC)/C(=C/C[C@@H](OC(=O)c1ccncc1)c1ccc(OCCO)cc1)c1cnc2ccccc2c1,0.826,-1.93 (inactive),13.4 (active),-0.929 (inactive),1.72,0.108,0.546,0.653,2.1,1.21 (inactive),0.199,26.2 (active),9.47 (active),1.54 (inactive),1.39 (inactive),-0.175,-1.06 (inactive),-1.43 (inactive),-0.922,0.4
C=CCC1(CC=C)C[C@H]2CO[C@H](c3ccc(OC)cc3)N2C1=O,-0.125,-0.15 (inactive),1.73 (inactive),-0.473 (inactive),-0.147,-0.105,0.483,0.862,0.707,2.03 (inactive),-0.0654,-0.214 (inactive),0.573 (inactive),-0.123 (inactive),0.503 (inactive),0.0446,0.992 (inactive),0.181 (inactive),-0.0682,1.12
COCCOC(=O)N1C(=O)[C@@]2(c3cc(C#CCCO)ccc31)[C@H](c1ccccc1OCCO)N1[C@H](c3ccccc3)[C@H](c3ccccc3)OC(=O)[C@H]1[C@@H]2C(=O)NC[C@H](O)c1ccccc1,0.142,-4.1 (inactive),1.42 (inactive),-1.44 (inactive),0.506,0.209,1.94,0.552,1.56,2.96 (inactive),-0.0222,3.88 (inactive),0.965 (inactive),0.673 (inactive),0.442 (inactive),2.31,1.59 (inactive),1.52 (inactive),-0.0153,2.07
CCCNC(=O)[C@@]1(Sc2ccc(C)cc2)CC(=O)N(Cc2cc(C(F)(F)F)cc(C(F)(F)F)c2)[C@@H]1c1ccc(CO)cc1I,0.0758,-3.48 (inactive),0.0279 (inactive),-1.35 (inactive),-0.179,0.172,-0.365,0.0283,0.158,3.98 (inactive),0.114,2.98 (inactive),0.438 (inactive),-0.436 (inactive),-0.191 (inactive),4.1,1.32 (inactive),-1.29 (inactive),1.37,2.5
C[N+](C)(C)CCCC[C@@H]1NC(=O)[C@@H]2C[C@H](C(=O)NCCCCCNC(=O)CS)[C@H](c3ccc(O)cc3)N2C1=O,0.684,-0.244 (inactive),-0.398 (inactive),-0.757 (inactive),-0.101,-0.128,0.348,0.305,1.42,1.18 (inactive),-0.0536,0.453 (inactive),-1.65 (inactive),-4.23 (inactive),-2.4 (inactive),1.4,0.621 (inactive),0.774 (inactive),2.12,-0.215
CC(C)(C)OC(=O)CC[C@@]12N=C(c3ccc(OCCCO)cc3)O[C@@H]1c1ccccc1N(Cc1ccccc1)C2=O,0.215,-4.37 (inactive),1.6 (inactive),-1.25 (inactive),-0.0873,0.222,0.488,0.516,0.657,0.94 (inactive),0.659,28.5 (active),29 (active),3.86 (inactive),2.24 (inactive),0.497,1.56 (inactive),-0.266 (inactive),-1.38,-0.236
COCCOC(=O)N1C(=O)[C@@]2(c3cc(C#CC4(O)CCCCCC4)ccc31)[C@H](c1ccccc1OCCO)N1[C@H](c3ccccc3)[C@H](c3ccccc3)OC(=O)[C@H]1[C@@H]2C(=O)Nc1nc2ccccc2s1,0.478,-4.73 (inactive),0.802 (inactive),-1.05 (inactive),0.16,-0.0468,1.2,0.663,1.52,2.49 (inactive),-0.105,3.33 (inactive),0.299 (inactive),0.851 (inactive),-0.515 (inactive),1.02,1.27 (inactive),-0.694 (inactive),0.339,-0.997
COc1ccc([Si](C)(C)[C@H]2[C@H](CC(=O)N3Cc4ccccc4C[C@H]3CO)O[C@@]3(C(=O)N(Cc4cccc(N5C(=O)COc6ccccc65)c4)c4ccccc43)[C@@H]2C)cc1,0.283,-3.87 (inactive),3.47 (inactive),-1.86 (inactive),0.22,-0.0986,0.562,0.212,2,0.578 (inactive),-0.0035,3.46 (inactive),1.76 (inactive),1.69 (inactive),1.04 (inactive),0.0515,-1.37 (inactive),-0.307 (inactive),-2.34,0.486
O=C1c2ccccc2[C@](Cc2ccccc2I)(C(=O)O)[C@H](c2ccc(CO)cc2)N1Cc1ccccc1Cl,0.0716,-1.86 (inactive),-0.0888 (inactive),-0.873 (inactive),0.414,0.112,0.252,1.01,0.0948,1.76 (inactive),0.122,4.07 (inactive),-0.442 (inactive),0.477 (inactive),-1.07 (inactive),1.21,1.35 (inactive),0.57 (inactive),2.39,1.32
